In the library only some 9.4% were active in any assay of this set; here they are far more common.
NPC1 prom act: activates the NPC1 promoter | Huh7 NPC1 promoter luciferase reporter, 24 h | Potency, µM (series often up to 9.22 µM), for the others: at the top dose activation, most hits filed as activators | 320,000 tested, 2.4% active; note: % of control where 0% means no effect; nearly all actives have a fitted effect of over 60% in size
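Luminescence from an NPC1 promoter-driven luciferase reporter in stably transfected Huh7 cells was measured after 24 h compound treatment at 37 °C, followed by 10 min ambient incubation with luciferase detection reagent.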
FLuc modulator: counter-screen for miR-21 project: firefly luciferase inhibitors or activators; P08659; purified FLuc, Km substrates, luminescence inhibition; Potency, µM (series often up to 57.5 µM), for inactives: at the highest dose activity change, negative = inhibition, hits mostly inhibitors; 360,000 tested, 6.9% active;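 note: plate controls were vehicle for no effect and reference inhibitor for full effect; nearly all actives have a fitted effect of over 55% in size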
Target sequence (P08659 whole entry, looked up): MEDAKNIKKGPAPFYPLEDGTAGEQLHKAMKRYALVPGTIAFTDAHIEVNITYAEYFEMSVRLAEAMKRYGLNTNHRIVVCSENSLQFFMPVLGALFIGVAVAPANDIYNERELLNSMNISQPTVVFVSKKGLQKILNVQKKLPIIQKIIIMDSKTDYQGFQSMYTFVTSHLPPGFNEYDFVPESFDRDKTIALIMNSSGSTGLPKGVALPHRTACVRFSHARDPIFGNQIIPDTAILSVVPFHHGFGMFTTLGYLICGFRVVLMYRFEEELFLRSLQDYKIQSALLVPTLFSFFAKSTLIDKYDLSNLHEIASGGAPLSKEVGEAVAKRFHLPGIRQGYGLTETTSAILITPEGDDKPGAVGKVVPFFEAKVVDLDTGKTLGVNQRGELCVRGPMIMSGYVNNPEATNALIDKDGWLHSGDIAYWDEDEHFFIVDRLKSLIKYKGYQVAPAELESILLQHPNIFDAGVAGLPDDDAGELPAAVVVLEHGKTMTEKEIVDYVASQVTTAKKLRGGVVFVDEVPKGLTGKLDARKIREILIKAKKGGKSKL
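Purified P. pyralis luciferase, 10 nM final, with Km-level 10 uM D-luciferin and 10 uM ATP in 50 mM Tris acetate pH 7.5, 10 mM Mg acetate, 0.01% Tween-20, 0.05% BSA; 6-point qHTS titration about 60 µM downward; luminescence read.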
ELG1 repair inh: ELG1-dependent DNA repair inhibition. HEK293T ELG1-luciferase reporter, luminescence, 16 h; DNA damage induced by 5-fluorouridine. Potency, µM (titrated, usually from 46.1 µM), inactives show at the top dose activity change, negative = inhibition, hits mostly inhibitors. 330,000 tested, 2.3% active. AID 504467; note: % is set by controls: 0 for no effect and ±100 for the full control effect; nearly all actives have a fitted effect of over 55% in size
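Quantitative HTS, concentration-response format. 2,000 cells/well co-treated with 5-fluorouridine and compound, 16 hr in 5% CO2 at 37 °C; ONE-Glo luminescence read after 30 min.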
Rab9 prom act: activates the Rab9 promoter | Huh7 Rab9 promoter-luciferase reporter, luminescence, 24 h | 320,000 tested, 2.8% active | Potency, µM (highest dose often 9.22 µM), inactives show at the top dose activation, negative = inhibition, hits mostly activators; note: % of control where 0% means no effect; nearly all actives have a fitted effect of over 60% in size
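Cell-based reporter: Huh7 stable for Rab9 promoter-driven luciferase, plated in reduced-serum medium with 10% FBS at 1500 cells/well, compound-treated 24 h at 37 °C, luminescence read after 10 min reagent.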
ELG1 genotox: inducers of genotoxicity in HEK293T ELG1-luciferase cells | 330,000 tested, 1.3% active | Potency, µM (doses to about 46 µM), without a hit: at the highest dose activity change, positive = activation, hits mostly activators | HEK293T ELG1-luciferase reporter, luminescence, 16 h; note: % of control where 0% means no effect; nearly all actives have a fitted effect of over 60% in size
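16 hr compound incubation (37 °C, 5% CO2) of HEK293T cells carrying luciferase-tagged ELG1; luciferase then measured by ONE-Glo luminescence after 30 min at RT.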
SMN2 splice up: SMN2 splice variant enhancement | HEK293 SMN2-luciferase splicing reporter, luminescence, 30-36 h | Potency, µM (highest dose often 46.1 µM), for the others: at the highest dose activity change, positive = activation, actives largely listed as activators | 210,000 tested, 2.8% active; note: % of control where 0% means no effect; nearly all actives have a fitted effect of over 55% in size
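HEK293 cells carry an SMN2 minigene-luciferase reporter in which exon 7 inclusion puts luciferase in frame. Cells were seeded at 2000 cells/well, attached for 10-12 hours, then exposed to compounds for 30-36 hours at 37C before ONE-Glo luminescence.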
Active calls of the source: *; ? = inconclusive; / = not tested or not shown; [ ] = remark or other dose. Calls come from the whole dose curve; as a rule, active = well fitted curve in the direction sought with a large enough effect; inconclusive = small, poorly fitted or top-dose-only effect, or another doubt; inactive = no such curve, though single readings can be large; an effect the other way counts as inactive or inconclusive. Potency is the fitted concentration of half-maximal effect.

SMILES | NPC1 prom act | FLuc modulator | ELG1 repair inh | Rab9 prom act | ELG1 genotox | SMN2 splice up
O=c1ccc2cc(S(=O)(=O)N3CCOCC3)ccc2o1 | -4% | 9% | ? | 2% | 0% | 7.9µM*
CC(C)(C)c1ccc(-c2nc(NC(=O)CSc3ncnc4sc5c(c34)CCCC5)ns2)cc1 | / | -2% | / | / | / | -6%
CCc1ccc2[nH]c(=O)c(-c3ccccc3)c(O)c2c1 | -3% | 21µM* | -9% | 6% | 3% | /
CNCc1ccccc1OCc1ccc(F)cc1 | -4% | -1% | 13% | -4% | -6% | -23%
CCn1cc(C(=O)Nc2ccc(C(C)C)cc2)c2cc(OC)c(OC)cc2c1=O | / | 2% | / | / | / | -17%
COc1ccc(OC)c2[nH]c(C(=O)N/N=C/c3ccccc3O)cc12 | -42% | ? | ? | -36% | ? | /
CC1CCCC(C)N1CCCNC(=O)c1ccc2nc(N3CCCCC3)sc2c1 (stereo not given) | 3.2µM* | -11% | ? | ? | 11% | /
O=C(N/N=C/c1c(F)c(F)c(F)c(F)c1F)c1cc(-c2ccccc2)nc2ccccc12 | 1% | -3% | -6% | 12% | -3% | /
CC(=O)Oc1ccc(Cl)cc1/C=C/c1cc(OC(C)=O)c2ccccc2n1 | 24% | -18% | ? | 6% | 0% | -21%
O=C(NCCc1ccc(Cl)cc1)C(=O)NCC(c1ccc2c(c1)OCO2)N1CCOCC1 (stereo not given) | / | 1% | / | / | / | /
COc1cccc(-c2nn(-c3ccc(C)cc3)cc2C(=O)N2CCc3cc(OC)c(OC)cc3C2)c1 | -3% | 5.4µM* | ? | 1% | -22% | /
CN(CC(=O)Nc1ccc(F)cc1F)S(=O)(=O)c1ccc(C(=O)N2CCOCC2)s1 | / | -5% | / | / | / | /
Oc1cccc(Nc2ncnc3c2oc2ccccc23)c1 | 3.5µM* | 8.5µM* | ? | ? | 13µM* | /
Cc1ccc(-c2nc3ccsc3c(=O)o2)cc1 | 2.8µM* | 2.7µM* | ? | 2.5µM* | 18µM* | 105%
CCOC(=O)c1c(-c2ccc(-c3ccccc3)cc2)csc1NC(=O)c1cccc(N2C(=O)CCC2=O)c1 | -4% | -1% | 7.3µM* | -6% | -3% | -26%
COc1ccc(NC(=O)/C=C/c2cc(OC)c(OC)c(OC)c2)cn1 | -4% | -1% | 8% | 6% | -1% | 37%
CC(=O)c1sc(NC(=O)c2ccc(Cl)cc2)nc1C | 3.2µM* | ? | ? | 1.4µM* | ? | /
Cc1ccc2nc(-c3cccs3)c(Nc3ccc4c(c3)OCCO4)n2c1 | / | ? | / | / | / | 0%
O=C(O)c1cc(N/N=C/c2ccc(-c3ccccc3)cc2)ccc1Cl | 0.089µM* | 0.76µM* | ? | 0.1µM* | 0.46µM* | /
CCN(/C=N/c1sc2c(c1C#N)CCCCC2)CC | 2.5µM* | 4.8µM* | ? | 3.2µM* | ? | 11µM*
Cc1ccccc1CNC(=O)CCC(=O)N1CCSc2ccccc21 | / | -12% | / | / | / | /
CC1=C(C(=O)OC(C)C)C(c2ccc(C)o2)C(C(=O)OC(C)C)=C(C)N1 | -2% | 1% | 18µM* | -4% | -6% | /
CCn1cc(CNC(=O)c2cc(-c3ccc(C)c(C)c3)nc3ccccc23)c(C)n1 | / | 2.4µM* | / | / | / | 12%
COc1ccccc1-c1nc(SCC(=O)NCc2ccc(C)cc2)c2c(=O)n(C)c(=O)n(C)c2n1 | / | -4% | / | / | / | /
CCOC(=O)C1CCCN(C(=O)c2ccc3c(c2)sc2nc(-c4cccc(OC)c4)cn23)C1 (stereo not given) | / | -13% | / | / | / | /
SMILES | NPC1 prom act | FLuc modulator | ELG1 repair inh | Rab9 prom act | ELG1 genotox | SMN2 splice up
CC1CCc2c(sc3nc(SCC(=O)O)n(-c4ccccc4)c(=O)c23)C1 (stereo not given) | 13% | 21µM* | -5% | 2% | -1% | /
Cc1cc(C(=O)Cn2cc(C(F)(F)F)ccc2=O)c(C)n1CC1CCCO1 (stereo not given) | 1% | 1% | ? | -1% | 4% | /
O=C(Nc1ccccc1-c1nc2ccccc2s1)c1ccc(Br)o1 | 0% | 3% | -21% | 0% | -1% | -24%
COc1ccc2cc3c(N)nn(C(=O)Cc4ccc(Cl)cc4)c3nc2c1 | 9% | 0% | ? | -9% | 7% | 2%
CCC1=Nc2cc(C(=O)NC3CCCC3)ccc2Sc2ccc(Br)cc21 | / | -7% | / | / | / | -27%
Cc1ccc(S(=O)(=O)N(C)C)cc1NC(=O)c1cc(S(=O)(=O)N2CCCCC2)ccc1N1CCOCC1 | -1% | 0% | 10µM* | 0% | 2% | /
Cc1nn(CC(=O)NCc2ccc(OC(C)C)cc2)c(=O)c2c(C)n(-c3ccc(Cl)cc3)nc12 | / | -16% | / | / | / | /
CC(NC(=O)c1ccccc1)C(=O)OCC(=O)c1ccc(Br)cc1 (stereo not given) | -2% | -10% | 6% | 17% | 6% | /
CCC(=O)Oc1ccc(C(=O)Nc2cccc(C(=O)NCC(C)C)c2)cc1 | -4% | 13µM* | -9% | -9% | -1% | /
OC1(C(F)(F)F)CC(c2ccc3ccccc3c2)=NO1 (stereo not given) | 3% | 19µM* | 0% | -2% | ? | /
Oc1ccccc1-c1nc(/C=C/c2ccccc2Cl)nn1-c1ccccc1 | / | 6µM* | / | / | / | 2%
Fc1ccccc1N1CCN(c2ncnc3onc(-c4cccc(Cl)c4)c23)CC1 | / | 1% | / | / | / | 12%
O=[N+]([O-])c1ccc(S(=O)(=O)Nc2ccc(-c3ccc(N4CCCC4)nn3)cc2)cc1 | 10% | -21% | 24% | 14% | 8% | /
COc1ccc(C(=O)NCC(=O)OCC(=O)Nc2cc([N+](=O)[O-])ccc2F)cc1 | -2% | 24µM* | ? | 1% | 12% | -1%
O=C(Nc1ccc(N2CCN(C(=O)c3ccccc3)CC2)c(Cl)c1)c1ccc(Br)o1 | -4% | -1% | 12µM* | -9% | -7% | -42%
CNC(C)C#Cc1ccc2oc3cccc(OC)c3c(=O)c2c1 (stereo not given) | 24% | 15µM* | ? | ? | ? | /
CC(=O)Nc1ccc(NC(=O)CSc2cn(CC(=O)N(C(C)C)C(C)C)c3ccccc23)cc1 | / | 0% | / | / | / | /
C[C@H]1COC(=O)[C@H](NC(=O)OCC2c3ccccc3-c3ccccc32)C/C=C\C[C@H](CC(=O)N(CCO)Cc2ccccc2)C(=O)N1 | / | / | 26µM* | / | -7% | /
CCCCOc1cccc(C(=O)N(Cc2ccc(N(C)C)cc2)C2CCS(=O)(=O)C2)c1 (stereo not given) | / | -6% | / | / | / | -15%
Clc1ccccc1-c1nc(-c2ccncc2)no1 | 4µM* | 6.7µM* | ? | 1.3µM* | 10µM* | ?
Cc1ccc(N2CCN(C(=O)Nc3cn(CC(C)C)c(=O)c4ccccc34)CC2)c(C)c1 | / | -2% | / | / | / | /
CCCS(=O)(=O)c1nc(S(=O)(=O)c2ccc(C)cc2)c(NCc2ccccc2Cl)s1 | / | -4% | / | / | / | -1%
COc1ccc(N2C(S)=C(C#N)C(=O)NC2c2ccc(OC)c(OC)c2)cc1 (stereo not given) | -7% | ? | 7% | -5% | 6% | /

Bioassay records from PubChem.
